Measured values reported in PubChem BioAssay (NCATS).
Records with an inconclusive call do not appear. Active and inactive are the calls of the source. Unless noted, the call rests on the fitted dose curve; in most records, active means well fitted curve in the direction sought with a large enough effect; inconclusive means small, poorly fitted or top-dose-only effect, or another doubt; inactive means no such curve, though single readings can be large; an effect the other way counts as inactive or inconclusive.

Tests used:
[1] = target: Lysosomal acid glucosylceramidase (Homo sapiens) (UniProt P04062); experiment: Glucocerebrosidase-p2 (AID 348; in the data active means potency below about 10 µM; further: potency means the concentration at half of the fitted maximal effect); settings: purified GBA, blue fluorogenic substrate, 40 min
How it was run: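 Compounds titrated from 0.6 nM upwards against 0.2 nM enzyme in pH 5.9 citric acid/KH2PO4, taurocholate, tween-20; blue fluorogenic substrate 80 uM, 40 min room temperature, stopped and read Ex 365/Em 440 for AC50.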

[2] = AP1 Signaling Pathway (AID 357; active means well fitted curve in either direction with a large enough effect, not every such curve was filed as active;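 further: ME-180 reporter cells stimulated with EGF at its EC50 level; on the % scale 0 is the no-effect control and ±100 the full control effect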); settings: ME-180 AP-1-bla reporter, EGF-induced, beta-lactamase ratio, 5 h; at 7.69 µM (top of the series) unless noted
How it was run: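 Read-out was the 460nm/530nm emission ratio (excitation 405nm) after CCF4 loading for 2.5 hours at room temperature. Cells carried an AP-1-driven beta-lactamase reporter, were stimulated with EC50 EGF plus compound for 5 hours, and AC50 values came from titrations.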

[3] = target: Cytochrome P450 1A2 (Homo sapiens) (UniProt P05177); experiment: p450-cyp1a2 (AID 410; calls by dose curve; further: potency means the concentration at half of the fitted maximal effect;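 on activity change, negative = inhibition: -100% = full effect of reference inhibitor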); settings: recombinant CYP1A2, luciferin-ME demethylation, luminescence; series mostly up to 57 µM
How it was run: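 Inhibition was calculated relative to 57 uM furafylline (full inhibition). The reaction used human CYP1A2 at 20nM with Luciferin-ME at its Km, 100uM, driven by an NADPH-regenerating system for 60 min at room temperature.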

[4] = NFAT Signaling Pathway (AID 444; active means well fitted curve in either direction with a large enough effect, not every such curve was filed as active;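 further: carbachol stimulus at about its EC50 of 1 µM final; on the % scale 0 is the no-effect control and ±100 the full control effect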); settings: Jurkat NFAT-bla M1, carbachol, beta-lactamase ratio, 5 h; at 7.69 µM (top of the series) unless noted
How it was run: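 Jurkat cells carrying an NFAT-driven β-lactamase reporter and co-transfected muscarinic M1 receptor were treated with compound plus carbachol (1 uM final, an EC50 level) for 5 h at 37 °C. CCF4 loading followed for 1 h at RT; 460/530 nm ratio gave %activity.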

[5] = Stat Signaling Pathway (AID 446; active means well fitted curve in either direction with a large enough effect, not every such curve was filed as active;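 further: ME-180 cervical cancer cells given 40 pM IL-6 alongside compound; SIE-controlled beta-lactamase reporter measured as 460/530 nm FRET emission ratio; on the % scale 0 is the no-effect control and ±100 the full control effect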); settings: ME-180 SIE beta-lactamase reporter, IL-6 stimulated, 5 h; at 7.69 µM (top of the series) unless noted
How it was run: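 ME-180 SIE-bla cells; overnight plating; cpd + IL-6 40 pM, 5 h, 37 C; LiveBLAzer 2.5 h RT; 460/530 nm emission ratio. Normalized to 300 pM IL-6 and 125 nM JAK inhibitor controls.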

[6] = target: Glucocorticoid receptor (Homo sapiens) (UniProt P04150); experiment: GR-GFP Redistribution (AID 450;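 active means compounds whose dose series gives a full or clear partial fitted curve of increased nuclear translocation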; further: potency means the concentration at half of the fitted maximal effect); settings: U2OS GR-GFP nuclear translocation, laser cytometry, 2 h
[7] = target: Glucocorticoid receptor (Homo sapiens) (UniProt P04150); experiment: GR-EFC Redistribution (AID 451; calls by dose curve; further: potency means the concentration at half of the fitted maximal effect); settings: CHO-K1 GR-EFC translocation, beta-gal luminescence, 2 h
How it was run: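 CHO-K1 cells stably expressing nuclear-localized β-gal enzyme acceptor and GR fused C-terminally to the enzyme donor fragment; ligand-driven nuclear translocation restores β-gal by complementation. Compounds titrated up to 46 uM final, 2 h at 37 °C; luminescence read.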

[8] = target: Mitogen-activated protein kinase 10 (Mus musculus) (UniProt Q61831); experiment: JNK3 AlphaScreen Assay (AID 530; active means well fitted curve in either direction with a large enough effect, not every such curve was filed as active;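 further: kinase came from lysate of stimulated human HepG2 cells; signal reports phosphorylation of biotinylated GST-cJun 1-79 at Ser73 with 10 µM ATP; on the % scale 0 is the no-effect control and ±100 the full control effect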); settings: JNK3 lysate, c-Jun phosphorylation; series mostly up to 57.1 µM
How it was run: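 JNK3 came from HepG2 lysates pre-activated with IL-1beta and TNF-alpha and phosphorylated biotinylated GST-cJun (1-79) at 10 uM ATP, pH 7.6, room temperature. Compounds were titrated. AlphaScreen signal used anti-phospho-cJun (Ser73) antibody.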

[9] = target: 3',5'-cyclic-AMP phosphodiesterase 4B (Homo sapiens) (UniProt Q07343); experiment: qHTS Assay for Inhibitors of PDE-IV (AID 607; active means well fitted activation curve with a large enough effect in the main read-out, with a control signal flat, not every such curve was filed as active; further: % of control where 0% means no effect); settings: HEK293 ACTOne CNG channel cells, membrane potential fluorescence; series mostly up to 22.9 µM
How it was run: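 ACTOne HEK293 cells carry a modified cAMP-gated CNG channel and express endogenous PDE4; plated 1000 cells/well, compounds up to 22.9 uM final. Membrane-potential dye fluorescence (ex 535/em 590) was read; parental cells received 10 uM forskolin + 100 uM RO 20-1724.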

[10] = target: Cytochrome P450 2C9 (Homo sapiens) (UniProt P11712); experiment: qHTS Assay for Inhibitors and Substrates of Cytochrome P450 2C9 (AID 883); settings: recombinant CYP2C9, luciferin-H luminescence, 60 min; series mostly up to 57.1 µM; further: potency means the concentration at half of the fitted maximal effect; nearly all actives have a fitted effect of over 60% in size
How it was run: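 Human CYP2C9 (10nM) hydroxylated Luciferin-H (100uM, at its KM) to luciferin in 25mM KPO4. Compound was preincubated 10 min at 37C, then NADPH regeneration started a 60 min reaction at 37C. Luminescence was read after detection reagent, normalized to 57uM sulphaphenazole.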

[11] = target: Cytochrome P450 3A4 (Homo sapiens) (UniProt P08684); experiment: qHTS Assay for Inhibitors and Substrates of Cytochrome P450 3A4 (AID 884); settings: recombinant CYP3A4, Luciferin-PPXE luminescence; series mostly up to 57.1 µM; further: potency means the concentration at half of the fitted maximal effect; nearly all actives have a fitted effect of over 50% in size
How it was run: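 20 nM human CYP3A4 with 25 uM Luciferin-PPXE (at KM) in 200 mM KPO4, preincubated 10 min with compound; NADPH regeneration started a 60 min RT reaction. Luciferin detected by luminescence, normalized to 57 uM ketoconazole as full inhibition.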

[12] = target: Cytochrome P450 3A4 (Homo sapiens) (UniProt P08684); experiment: qHTS Assay for Activators of Cytochrome P450 3A4 (AID 885); settings: recombinant CYP3A4, Luciferin-PPXE luminescence, 60 min; series mostly up to 57.1 µM; further: nearly all actives have a fitted effect of over 65% in size
How it was run: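 20nM CYP3A4 + 25uM Luciferin-PPXE (=KM), 200mM KPO4; cpd 10 min RT; NADPH regen, 60 min RT; stop w/ detection buffer, 20 min; luminescence. Normalized to 57 uM ketoconazole.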

[13] = target: Cytochrome P450 2D6 (Homo sapiens) (UniProt P10635); experiment: qHTS Assay for Inhibitors and Substrates of Cytochrome P450 2D6 (AID 891); settings: recombinant CYP2D6, luciferin-ME EGE luminescence; series mostly up to 57.1 µM; further: potency means the concentration at half of the fitted maximal effect; nearly all actives have a fitted effect of over 60% in size
How it was run: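 Human CYP2D6 (5 nM) with 30 uM Luciferin-ME EGE (at Km) in 100 mM KPO4, compound preincubated 10 min, then NADPH regeneration system for 60 min at room temperature. Luciferin read by luminescence; normalized to 1.43 uM quinidine.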

[14] = Confirmation and Secondary Assay for Modulators of Hemoglobin Beta Chain Splicing at IVS2 654 locus (AID 910); settings: HeLa EGFP-654 splicing reporter, GFP fluorescence, 48 h; series mostly up to 38.3 µM;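 further: per-well total GFP intensity by laser scanning cytometry after 2-day treatment; % of control where 0% means no effect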
How it was run: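 HeLa cells stably carrying EGFP interrupted by mutant beta-globin IVS2-654 intron (CMV-driven) were treated with compound for 2 days at 37C; corrected splicing was scored as total peak GFP intensity per well (488 nm excitation, 500-520 nm emission).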

[15] = Confirmation and Secondary Assay for Modulators of Hemoglobin Beta Chain Splicing at IVS2 705 locus (AID 930); settings: HeLa EGFP-705 splicing reporter, GFP fluorescence, 48 h; series mostly up to 38.3 µM;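 further: HeLa cells stably expressing the EGFP-705 splicing reporter; GFP fluorescence per well restored by corrected splicing of the IVS2-705 intron in EGFP; % of control where 0% means no effect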
How it was run: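 First, HeLa EGFP-705 cells are seeded at 500/well in Optimem with 2% FCS and left overnight. Next, compound or DMSO is added for 2 days. Finally wells are laser-scanned and total peak GFP intensity scored.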

[16] = target: Ubiquitin carboxyl-terminal hydrolase 1 (Homo sapiens) (UniProt O94782); experiment: Inhibitors of USP1/UAF1: Pilot qHTS (AID 504865); settings: purified USP1/UAF1, Ub-rhodamine cleavage fluorescence; series mostly up to 54.9 µM;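 further: rhodamine fluorescence freed from ubiquitin-rhodamine substrate followed over time; top concentration of the series differs between compounds; on the % scale 0 is the no-effect control and ±100 the full control effect; nearly all actives have a fitted effect of over 35% in size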
How it was run: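 USP1/UAF1 complex (1nM) preincubated with compound 15 min at room temperature, then Ub-Rho substrate (150nM final) added. Fluorescence read kinetically at 480/540 nm, 6 reads every 60 seconds. Buffer: 50mM HEPES pH 7.8, 0.5mM EDTA, 0.1 mg/ml BSA, 1mM TCEP, 0.01% Tween-20.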

[17] = Primary qHTS for small molecule stabilizers of the endoplasmic reticulum resident proteome: Secreted ER Calcium Modulated Protein (SERCaMP) assay (AID 1508630); settings: SH-SY5Y GLuc-SERCaMP (Gaussia luciferase released on ER calcium loss) secretion, thapsigargin, luminescence; series mostly up to 38.4 µM; further: on the % scale 0 is the no-effect control and ±100 the full control effect
How it was run: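 GLuc-SERCaMP-expressing SH-SY5Y cells, pretreated 16 h with compound, are challenged with thapsigargin to empty ER calcium stores; after 4 h, coelenterazine is added directly to the medium and luminescence is imaged.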

[18] = target: Cytochrome P450 2C19 (Homo sapiens) (UniProt P33261); experiment: qHTS Assay for Inhibitors and Substrates of Cytochrome P450 2C19 (AID 899); settings: recombinant CYP2C19, luciferin-H EGE luminescence; series mostly up to 57.1 µM; further: potency means the concentration at half of the fitted maximal effect; nearly all actives have a fitted effect of over 60% in size
How it was run: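 Human CYP2C19 (5nM) with Luciferin-H EGE at 10uM (its KM) in 50mM KPO4 was preincubated with compound for 10 min at 37C. NADPH regeneration started a 60 min 37C reaction. Luciferin was read by luminescence, normalized to 57uM ketoconazole.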

[19] = target: Dual specificity protein kinase CLK4 (Homo sapiens) (UniProt Q9HAZ1); experiment: qHTS Assay for Inhibitors of CDC-like Kinase 4 (ADP-FP Assay) (AID 1795); settings: Transcreener ADP fluorescence polarization; series mostly up to 50 µM; further: on the % scale 0 is the no-effect control and ±100 the full control effect; nearly all actives have a fitted effect of over 60% in size
How it was run: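 Recombinant human Clk4 (6.25 nM) phosphorylated RS repeat peptide (100 uM) with 1 uM ATP in Tris pH 7.5/MgCl2/EGTA/DTT/Triton buffer for one hour. ADP was quantified by Transcreener competitive fluorescence polarization against an ADP calibration curve.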

[20] = qHTS Assay for Identification of Small Molecule Agonists for Hypoxia Response Element Signaling Pathway (AID 914; active means well fitted activation curve with a large enough effect in the signal ratio, with a control signal flat, not every such curve was filed as active; the % refers to the signal ratio; further: % of control where 0% means no effect); settings: ME-180 (cervical carcinoma) HRE-bla reporter, beta-lactamase ratio, CoCl2, 17 h; activation: hits give high values
How it was run: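 Positive modulation of EC50 CoCl2-induced hypoxia response element signaling is measured in ME-180 cells with a beta-lactamase reporter. Compounds are titrated, incubation runs 17 hours, and %Activity derives from the blue/green ratio.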

Chain of Cytochrome P450 1A2 (Homo sapiens) (P05177 whole entry, looked up): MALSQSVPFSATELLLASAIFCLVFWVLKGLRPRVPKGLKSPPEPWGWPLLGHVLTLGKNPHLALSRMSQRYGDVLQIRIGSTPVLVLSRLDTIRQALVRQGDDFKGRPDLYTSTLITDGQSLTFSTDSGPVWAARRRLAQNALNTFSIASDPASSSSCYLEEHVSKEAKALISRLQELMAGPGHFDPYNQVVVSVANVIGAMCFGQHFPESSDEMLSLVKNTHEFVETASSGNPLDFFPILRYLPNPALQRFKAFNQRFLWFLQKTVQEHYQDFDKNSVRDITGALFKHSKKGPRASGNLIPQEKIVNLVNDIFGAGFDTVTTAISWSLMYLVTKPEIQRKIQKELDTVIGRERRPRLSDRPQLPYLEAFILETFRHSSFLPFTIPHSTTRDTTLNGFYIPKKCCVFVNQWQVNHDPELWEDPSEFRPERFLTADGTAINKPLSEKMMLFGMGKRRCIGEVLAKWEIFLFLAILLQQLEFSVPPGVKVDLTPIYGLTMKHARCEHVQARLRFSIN
Chain of Glucocorticoid receptor (Homo sapiens) (P04150 whole entry, looked up, the tested form may be a part): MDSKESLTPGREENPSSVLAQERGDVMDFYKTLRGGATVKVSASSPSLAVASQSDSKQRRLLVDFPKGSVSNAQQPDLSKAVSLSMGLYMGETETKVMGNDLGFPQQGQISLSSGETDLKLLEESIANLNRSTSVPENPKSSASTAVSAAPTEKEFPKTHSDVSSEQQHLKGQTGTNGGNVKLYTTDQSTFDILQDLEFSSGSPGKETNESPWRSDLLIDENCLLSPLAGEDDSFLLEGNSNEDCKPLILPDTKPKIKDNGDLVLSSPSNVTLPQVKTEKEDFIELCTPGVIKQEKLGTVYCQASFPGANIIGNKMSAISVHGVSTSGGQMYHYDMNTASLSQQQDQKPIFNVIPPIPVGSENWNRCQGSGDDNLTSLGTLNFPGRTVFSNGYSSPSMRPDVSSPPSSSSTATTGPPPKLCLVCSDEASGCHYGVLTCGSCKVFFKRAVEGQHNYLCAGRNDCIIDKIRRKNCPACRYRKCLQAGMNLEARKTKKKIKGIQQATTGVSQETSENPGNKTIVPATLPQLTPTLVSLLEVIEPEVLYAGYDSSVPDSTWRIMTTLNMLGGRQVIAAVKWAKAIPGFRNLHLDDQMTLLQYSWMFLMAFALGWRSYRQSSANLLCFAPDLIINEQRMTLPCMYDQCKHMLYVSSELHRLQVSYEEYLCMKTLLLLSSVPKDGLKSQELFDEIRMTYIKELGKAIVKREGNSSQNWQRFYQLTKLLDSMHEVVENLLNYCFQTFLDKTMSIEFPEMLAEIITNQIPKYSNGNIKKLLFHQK
Chain of 3',5'-cyclic-AMP phosphodiesterase 4B (Homo sapiens) (Q07343 whole entry, looked up): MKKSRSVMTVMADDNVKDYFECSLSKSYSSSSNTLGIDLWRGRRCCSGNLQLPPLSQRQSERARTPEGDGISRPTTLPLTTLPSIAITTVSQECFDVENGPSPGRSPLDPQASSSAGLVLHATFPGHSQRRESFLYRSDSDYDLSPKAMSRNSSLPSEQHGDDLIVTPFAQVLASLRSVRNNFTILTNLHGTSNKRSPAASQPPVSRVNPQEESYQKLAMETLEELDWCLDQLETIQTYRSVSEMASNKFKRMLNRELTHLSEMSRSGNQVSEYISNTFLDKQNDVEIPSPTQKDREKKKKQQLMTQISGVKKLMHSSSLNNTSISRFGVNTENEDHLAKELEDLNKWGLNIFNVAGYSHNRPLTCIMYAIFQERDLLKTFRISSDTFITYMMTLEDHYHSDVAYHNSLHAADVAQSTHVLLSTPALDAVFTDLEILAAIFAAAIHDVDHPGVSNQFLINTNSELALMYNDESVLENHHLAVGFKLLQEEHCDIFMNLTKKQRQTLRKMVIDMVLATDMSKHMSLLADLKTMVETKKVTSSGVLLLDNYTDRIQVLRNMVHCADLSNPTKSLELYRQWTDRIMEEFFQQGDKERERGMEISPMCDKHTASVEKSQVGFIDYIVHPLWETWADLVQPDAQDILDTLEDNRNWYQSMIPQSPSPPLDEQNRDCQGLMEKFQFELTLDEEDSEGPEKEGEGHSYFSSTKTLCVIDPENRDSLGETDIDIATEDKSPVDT
Chain of Cytochrome P450 3A4 (Homo sapiens) (P08684 whole entry, looked up): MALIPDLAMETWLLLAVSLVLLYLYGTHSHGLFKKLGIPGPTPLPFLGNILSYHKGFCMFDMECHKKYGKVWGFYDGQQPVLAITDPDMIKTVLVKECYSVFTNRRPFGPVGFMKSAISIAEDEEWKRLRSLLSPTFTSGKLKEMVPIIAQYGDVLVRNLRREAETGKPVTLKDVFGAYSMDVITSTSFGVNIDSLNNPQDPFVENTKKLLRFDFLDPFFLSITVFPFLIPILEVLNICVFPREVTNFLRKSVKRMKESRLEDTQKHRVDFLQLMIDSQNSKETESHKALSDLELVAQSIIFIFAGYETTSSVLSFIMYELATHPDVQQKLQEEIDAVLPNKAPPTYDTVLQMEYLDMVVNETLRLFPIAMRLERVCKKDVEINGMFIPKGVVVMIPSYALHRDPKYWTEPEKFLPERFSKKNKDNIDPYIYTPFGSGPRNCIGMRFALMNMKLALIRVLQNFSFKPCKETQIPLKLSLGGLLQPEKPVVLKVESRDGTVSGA
Chain of Ubiquitin carboxyl-terminal hydrolase 1 (Homo sapiens) (O94782 whole entry, looked up): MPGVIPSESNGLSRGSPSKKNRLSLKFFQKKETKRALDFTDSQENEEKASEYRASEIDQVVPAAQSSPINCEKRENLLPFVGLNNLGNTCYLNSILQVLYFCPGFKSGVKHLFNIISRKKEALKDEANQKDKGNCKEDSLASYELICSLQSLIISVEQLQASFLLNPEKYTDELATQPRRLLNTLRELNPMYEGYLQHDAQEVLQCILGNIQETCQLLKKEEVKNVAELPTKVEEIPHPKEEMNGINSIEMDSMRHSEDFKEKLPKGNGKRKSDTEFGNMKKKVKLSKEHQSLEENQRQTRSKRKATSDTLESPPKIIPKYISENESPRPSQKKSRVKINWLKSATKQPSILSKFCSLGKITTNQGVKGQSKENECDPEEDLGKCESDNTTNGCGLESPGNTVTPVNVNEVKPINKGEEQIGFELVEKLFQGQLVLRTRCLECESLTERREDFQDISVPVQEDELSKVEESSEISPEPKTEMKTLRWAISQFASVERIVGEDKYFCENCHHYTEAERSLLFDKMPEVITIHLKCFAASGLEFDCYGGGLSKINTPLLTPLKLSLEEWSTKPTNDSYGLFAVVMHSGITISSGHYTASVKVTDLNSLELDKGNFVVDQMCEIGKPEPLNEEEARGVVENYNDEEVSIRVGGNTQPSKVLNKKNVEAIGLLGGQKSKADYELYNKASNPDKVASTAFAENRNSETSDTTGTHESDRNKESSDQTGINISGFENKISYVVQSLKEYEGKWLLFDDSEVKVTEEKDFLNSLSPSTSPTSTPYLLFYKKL
Chain of Lysosomal acid glucosylceramidase (Homo sapiens) (P04062 whole entry, looked up): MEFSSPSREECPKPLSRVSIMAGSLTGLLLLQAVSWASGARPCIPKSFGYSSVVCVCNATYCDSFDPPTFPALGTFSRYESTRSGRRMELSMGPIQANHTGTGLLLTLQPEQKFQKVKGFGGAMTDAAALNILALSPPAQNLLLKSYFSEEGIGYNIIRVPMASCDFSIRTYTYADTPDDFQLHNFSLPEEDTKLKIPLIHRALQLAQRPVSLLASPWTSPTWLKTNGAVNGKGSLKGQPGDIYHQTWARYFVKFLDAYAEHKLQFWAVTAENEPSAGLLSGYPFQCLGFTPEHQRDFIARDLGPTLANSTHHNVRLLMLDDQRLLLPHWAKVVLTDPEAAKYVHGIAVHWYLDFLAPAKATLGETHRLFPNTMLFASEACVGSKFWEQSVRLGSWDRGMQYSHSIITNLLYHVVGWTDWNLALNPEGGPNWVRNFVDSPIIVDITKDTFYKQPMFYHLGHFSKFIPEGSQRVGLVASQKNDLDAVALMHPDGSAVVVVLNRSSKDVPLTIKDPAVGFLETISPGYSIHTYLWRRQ
Chain of Dual specificity protein kinase CLK4 (Homo sapiens) (Q9HAZ1 whole entry, looked up): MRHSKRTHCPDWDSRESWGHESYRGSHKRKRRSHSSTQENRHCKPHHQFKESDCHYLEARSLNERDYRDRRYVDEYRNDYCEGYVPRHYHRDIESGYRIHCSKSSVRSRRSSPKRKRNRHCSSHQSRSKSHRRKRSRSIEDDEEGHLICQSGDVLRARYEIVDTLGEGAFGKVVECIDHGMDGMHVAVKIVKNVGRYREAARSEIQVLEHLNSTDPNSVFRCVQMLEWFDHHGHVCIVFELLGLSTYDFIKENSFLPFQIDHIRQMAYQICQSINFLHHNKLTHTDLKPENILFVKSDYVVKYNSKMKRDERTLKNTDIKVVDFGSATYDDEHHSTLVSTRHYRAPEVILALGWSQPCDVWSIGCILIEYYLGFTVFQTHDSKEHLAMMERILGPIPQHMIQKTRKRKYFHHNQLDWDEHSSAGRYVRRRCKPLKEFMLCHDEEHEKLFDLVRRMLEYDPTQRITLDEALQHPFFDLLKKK
Chain of Cytochrome P450 2D6 (Homo sapiens) (P10635 whole entry, looked up): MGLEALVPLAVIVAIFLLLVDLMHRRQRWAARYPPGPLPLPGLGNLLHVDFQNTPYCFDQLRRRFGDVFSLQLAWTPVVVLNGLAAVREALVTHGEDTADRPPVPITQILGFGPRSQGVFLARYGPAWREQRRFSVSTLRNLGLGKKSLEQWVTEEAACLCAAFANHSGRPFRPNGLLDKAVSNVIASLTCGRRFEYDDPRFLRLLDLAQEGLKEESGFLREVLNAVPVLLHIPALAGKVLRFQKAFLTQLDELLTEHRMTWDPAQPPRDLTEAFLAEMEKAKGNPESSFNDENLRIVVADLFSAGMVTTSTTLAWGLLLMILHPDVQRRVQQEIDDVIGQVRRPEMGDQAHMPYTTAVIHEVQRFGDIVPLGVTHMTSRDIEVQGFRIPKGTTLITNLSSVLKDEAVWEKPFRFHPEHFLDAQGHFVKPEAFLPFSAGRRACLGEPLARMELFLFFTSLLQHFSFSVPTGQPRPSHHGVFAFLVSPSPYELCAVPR

COc1cccc(-c2cncnc2NCCc2cnc[nH]2)c1
active: Potency [3] 0.398 µM | Potency [10] 0.251 µM | Potency [11] 0.631 µM | Potency [13] 7.94 µM
inactive: Potency [1] > 11.4 µM | activity change, negative = inhibition [2] -20.9% | activity change, negative = inhibition [4] -4.17% | activity, negative = inhibition [5] -17% | Potency [6] > 46 µM | Potency [7] > 46 µM | Potency [8] | Potency [9] | Potency [12] | Potency [14] | outcome [15] | Potency [16] | outcome [17]

COc1ccccc1-c1cc(Nc2ccc(F)cc2)ncn1
active: Potency [3] 2 µM | Potency [18] 7.94 µM
inactive: activity change, negative = inhibition [4] -14.1% | activity, negative = inhibition [5] -19.9% | Potency [6] > 46 µM | Potency [7] > 46 µM | Potency [8] | Potency [19] | outcome [17]

c1ccc2c(NC3CC3)nc(-c3ccoc3)nc2c1
inactive: activity change, negative = inhibition [2] 14.4% | activity change, negative = inhibition [4] -16.4% | activity, negative = inhibition [5] -5.96% | Potency [6] > 46 µM | Potency [7] > 46 µM | Potency [8] | Potency [12] | Potency [16] | outcome [17]
active: Potency [1] 3.8 µM | Potency [3] 0.316 µM | Potency [11] 3.98 µM

Cc1noc(C)c1-c1nc(Nc2ccccc2)c2ccccc2n1
inactive: activity change, negative = inhibition [2] -13.6% | activity change, negative = inhibition [4] -11.8% | activity, negative = inhibition [5] -8.68% | Potency [6] > 46 µM | Potency [7] > 46 µM | Potency [8] | Potency [12] | Potency [19] | Potency [16] | outcome [17]
active: Potency [3] 0.251 µM | Potency [11] 6.31 µM

Cc1noc(C)c1-c1cncnc1NC1CC1
inactive: Potency [1] > 11.4 µM | activity change, negative = inhibition [2] 12.1% | Potency [3] | activity change, negative = inhibition [4] 0.874% | activity, negative = inhibition [5] -18.4% | Potency [6] > 46 µM | Potency [7] > 46 µM | Potency [8] | Potency [9] | Potency [12] | Potency [14] | outcome [15] | Potency [16] | outcome [17]
active: Potency [11] 7.94 µM

CC(=O)NCCNc1ccnc(-c2ccccc2C)n1
inactive: Potency [1] > 11.4 µM | activity change, negative = inhibition [2] 12.2% | activity change, negative = inhibition [4] 6.08% | activity, negative = inhibition [5] 8.94% | Potency [6] > 46 µM | Potency [7] > 46 µM | Potency [8] | Potency [9] | Potency [12] | Potency [16] | outcome [17]
active: Potency [3] 3.98 µM

c1ccc(CNc2ncncc2-c2ccoc2)cc1
active: Potency [3] 5.01 µM | Potency [11] 2 µM
inactive: Potency [1] > 11.4 µM | activity change, negative = inhibition [2] 9.24% | activity change, negative = inhibition [4] 17% | activity, negative = inhibition [5] -8.66% | Potency [6] > 46 µM | Potency [7] > 46 µM | Potency [8] | Potency [9] | Potency [12] | activation [20] 1.1% | Potency [16] | outcome [17]
